TDP1 inh – TDP1 (human) enzyme inhibition. recombinant TDP1, AlphaScreen DNA substrate cleavage. actives 0.28% (n = 350,000). Potency, µM (titrated, usually from 130 µM), hits mostly inhibitors; also: nearly all actives have a fitted effect of over 40% in size
Target sequence (Q9NUW8 whole entry, looked up): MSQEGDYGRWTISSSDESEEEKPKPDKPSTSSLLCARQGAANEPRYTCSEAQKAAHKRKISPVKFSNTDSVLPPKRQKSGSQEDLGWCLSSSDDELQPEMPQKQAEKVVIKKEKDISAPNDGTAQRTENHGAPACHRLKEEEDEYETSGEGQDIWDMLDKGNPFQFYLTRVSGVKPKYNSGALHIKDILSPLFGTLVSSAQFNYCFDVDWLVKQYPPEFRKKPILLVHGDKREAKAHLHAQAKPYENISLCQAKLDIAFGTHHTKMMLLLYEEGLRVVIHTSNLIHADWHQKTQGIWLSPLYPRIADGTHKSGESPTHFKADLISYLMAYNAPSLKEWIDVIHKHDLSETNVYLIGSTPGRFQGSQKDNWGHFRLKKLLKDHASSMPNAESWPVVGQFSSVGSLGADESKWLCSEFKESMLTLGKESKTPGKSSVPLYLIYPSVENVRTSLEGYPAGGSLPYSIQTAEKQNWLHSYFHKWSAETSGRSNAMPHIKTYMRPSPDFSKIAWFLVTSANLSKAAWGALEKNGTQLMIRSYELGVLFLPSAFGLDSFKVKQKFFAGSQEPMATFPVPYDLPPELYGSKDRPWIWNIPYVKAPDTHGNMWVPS
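Steps: enzyme plus compound, 15 min RT; add biotin/phosphotyrosine-FITC oligonucleotide (15 nM final), react 5 min; add donor/acceptor beads (10 ug/ml final), 10 min; read AlphaScreen. Tdp1 at 1 nM final.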
TDP1 cell CPT – DT40-hTDP1 cell growth loss with CPT; AID 686979; Potency, µM (top dose mostly 46.2 µM), hits mostly inhibitors; actives 12% (n = 420,000); chicken DT40 Tdp1-/-;hTDP1 cells + 20 nM CPT, ATP luminescence, 48 h; also: nearly all actives have a fitted effect of over 55% in size
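Chicken DT40 Tdp1-/- cells complemented with human TDP1, 400 cells/well, exposed to compounds plus 20 nM camptothecin for at least 48 h at 37 C; viability read as ATP content by CellTiter-Glo luminescence.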
ELG1 DNA repair – ELG1-dependent DNA repair inhibition. HEK293T ELG1-luciferase reporter, luminescence, 16 h; DNA damage induced by 5-fluorouridine. Potency, µM (doses to about 46.1 µM), actives largely listed as inhibitors. actives 2.3% (n = 330,000); also: nearly all actives have a fitted effect of over 55% in size
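Cells (2,000 per well) received 5-fluorouridine plus test compound or DMSO and were incubated 16 hr at 37 °C, 5% CO2. Luciferase activity was read by luminescence 30 min after ONE-Glo addition; signal suppression marked inhibition of damage-induced ELG1 function.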
DT40 TDP1 no CPT – qHTS for Inhibitors of human tyrosyl-DNA phosphodiesterase 1 (TDP1): qHTS in cells in absence of CPT; DT40 Tdp1-/- hTDP1 cells, no CPT, ATP luminescence, 48 h; Potency, µM (doses to about 46.2 µM), hits mostly inhibitors; actives 15% (n = 420,000); AID 686978, 2013; also: nearly all actives have a fitted effect of over 55% in size
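Stably hTDP1-transfected Tdp1-null chicken DT40 cells were treated with library compounds minus camptothecin and grown for at least 48 hr at 37 °C, after which cellular ATP was quantified by luminescence.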
Giardia kill – Giardia lamblia killing; Giardia lamblia trophozoite viability; activity change, % at 7.66 µM, hits read low; actives 0.15% (n = 340,000); AID 540267; in the data active = activity change below about -80%; inconclusive = between about -30% and that limit;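 also: parasites exposed to compound for two days anaerobically before the ATP read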
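Giardia trophozoites, 100 cells per well, were exposed to compounds for 48 hrs at 37 deg C under anaerobic conditions; viability was then read as ATP content by bioluminescence after 15-30 min at room temperature.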
IL1B secr inh – blocks inflammasome-driven IL-1 beta release; AID 743279; THP-1 LPS/ATP IL-1B secretion, AlphaLISA, 16 h; active compounds read low; activity change, % at 57.5 µM; actives 4.7% (n = 360,000); in the data active = activity change below about -50%; inconclusive = mostly about -30% to -49%
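Secreted IL-1B measured by AlphaLISA bead assay after 16 h compound exposure of THP-1 cells; compounds (final up to 57.5 uM) added 1 h before LPS (250 ng/mL) and ATP (1.25 mM) stimulation; lower signal means less secretion.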
Numbers stand for hits; 0 = inactive; ? = inconclusive; - = no result shown; [ ] = another dose, or the depositor's remark. Most compounds without a hit are left out; they make up all but 19% or so of the library. Unless noted, calls follow the shape of the dose curve; as a rule, active = well fitted curve in the direction sought with a large enough effect; inconclusive = small, poorly fitted or top-dose-only effect, or another doubt; inactive = no such curve, though single readings can be large; an effect the other way counts as inactive or inconclusive.

SMILES	TDP1 inh	TDP1 cell CPT	ELG1 DNA repair	DT40 TDP1 no CPT	Giardia kill	IL1B secr inh
CCOc1ccc(Oc2ccc(S(=O)(=O)N3CCOCC3)cc2N)cc1	0	?	9.2µM	?	?	0
CC(C)(C)C(=O)CN1C2=NCCCN2c2ccccc21	-	0	0	0	0	0
CC(=O)OCC1(C)CN(c2ccccc2)NC1=O (stereo unspecified)	0	21µM	?	?	?	0
Cc1c(CN(C)C(=O)CSc2nc(-c3ccco3)cc(C(F)(F)F)n2)cnn1C	0	?	?	0	0	0
O=C(NC1CCN(C(=O)NCc2ccccc2)CC1)c1ccc(F)cc1	0	0	0	0	0	0
CCCCc1nn(-c2cc(Cl)ccc2OC)c2c1C(=O)CC(C)(C)C2	0	12µM	0	21µM	0	0
Cc1ccn2c(NC3CCCCC3)c(C(C)C)nc2c1	0	0	0	0	0	0
Cc1cccc(CN(C)C)c1CC(O)(c1ccccc1)c1ccccc1	-	?	-	?	0	0
COc1ccccc1NC(=O)C1CCCN(c2ncnc3onc(-c4ccc(F)cc4)c23)C1 (stereo unspecified)	0	?	-	16.4µM	-	-
Cc1nc2c(c(C)nn2-c2ccccc2)c(C)c1CCC(=O)NCc1ccccc1	0	?	-	?	-	-
OC(c1ccc(OCc2ccccc2)cc1)c1nnc(-c2ccccc2)o1 (stereo unspecified)	0	21µM	0	16µM	0	0
CCOc1ccc(C(=O)Nc2ccc(-c3nc4cc(C(C)C)ccc4o3)cc2)cc1Cl	0[12.3 µM]	?	-	?	-	-
Cc1cccc(Cn2nnc3c(=O)[nH]c(C4CCCN(C(=O)c5ccccc5Cl)C4)nc32)c1 (stereo unspecified)	0	26µM	-	?	-	-
COc1cc(C2CC(=O)c3cnc(N4CCN(Cc5ccccc5)CC4)nc3C2)cc(OC)c1OC (stereo unspecified)	0	7.3µM	3.3µM	7.3µM	0	0
CN1C(=O)COc2ccc(C(=O)c3oc4ccccc4c3-c3cnc4c(c3)COc3ccccc3-4)cc21	0	-	9.2µM	-	-	-
N#C/C(=C\c1ccccc1[N+](=O)[O-])c1nc(C2CC2)cs1	0	?	?	?	0	-78
COc1ccc(OC)c(CCNC(=O)c2cc3c(-c4ccccc4F)nn(C)c3s2)c1	0	12µM	-	8.2µM	-	-
Cc1c(C(=O)NCc2cccnc2)sc2nc(-c3ccc(F)cc3)cn12	0	?	?	13µM	0	0
CCOC(=O)C1=CC[C@@H](c2ccco2)N(S(=O)(=O)c2ccc(C)cc2)[C@H]1C(=O)OCC	0	?	0	18µM	0	0
Cn1c(=O)oc2cc(S(=O)(=O)Nc3ccc(Cl)cc3)ccc21	-	0	0	0	0	0
COc1cccc(C(=O)N2c3cc(C)ccc3OCC2C(C)(C)C)c1 (stereo unspecified)	-	0	0	?	0	0
CC1=C(C(=O)OCCOC(C)C)C(c2cc3c(cc2Br)OCO3)CC(=O)N1 (stereo unspecified)	0	16.4µM	0	?	0	0
Cc1ccc(S(=O)(=O)NCCc2nnc3ccc(SCc4cccc(F)c4)nn23)cc1	0	15µM	-	23µM	-	-
Cc1ccc(-c2csc(-c3nc(-c4ccc(Br)s4)cs3)n2)cc1	0	0	-	0	-	-
O=C(c1ccncc1)N1CCC2(CC1)CN(c1ccccc1)C2	-	16µM	-	?	-	-
CCCSc1oc(-c2cccs2)nc1S(=O)(=O)c1ccc(C)cc1	0	18µM	-	?	-	-
